For five compounds, composite z-score and z-score results are on record in PubChem BioAssay.

Activity calls are given as the source filed them.

For assay [1], the system named is Plasmodium falciparum Sir2 (PF13_0152, Sir2A). Nature of the assay: Plasmodium falciparum Sir2A binding compounds – biochemical, small-molecule microarray, 635 nm fluorescence, primary screen (AID 1098).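 Further: score merges spot fluorescence intensity with its signal-to-noise ratio.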 The conditions noted are these: fluorescence 635 nm, higher = more signal.
The nature of assay [2]: probe aDKK1 binding to arrayed compounds – biochemical, biotinylated probe, 635/667 nm fluorescence, primary screen (AID 1099).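 Further: score merges 667nm spot fluorescence with signal to noise across triplicate slides.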 As to conditions: small-molecule microarray, higher = more signal.
Assay [3] in a line: probe aCHRDL2 binding to arrayed compounds – biochemical, biotinylated probe, 635/667 nm fluorescence, primary screen (AID 1100). The conditions noted are these: small-molecule microarray, higher = more signal.
Assay [4] in a line: change in splice reporter luminescence, either direction, cell-based, HEK293, spliceosome inhibition project, primary screen (AID 1101).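 Further: HEK293 cells carrying a splicing-competent luciferase reporter gene; test concentration not given here.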 As to conditions: HEK293 splicing luciferase reporter, 24 h, higher = more signal, called active from +8 up or from −8 down. On the technique in general: A reporter such as luciferase makes a cellular process visible.
In assay [5] the target is Fibroblast growth factor 10 (Homo sapiens) (UniProt O15520). Nature of the assay: compounds binding fibroblast growth factor 10 – biochemical, small-molecule microarray, 635 nm fluorescence, primary screen (AID 1102). The conditions noted are these: FGF10 binding, fluorescence 635 nm, higher = more signal.
Assay [6] relates to glycogen synthase kinase-3 (GSK3A per assay name; protocol says GSK3B). Nature of the assay: compounds binding glycogen synthase kinase-3 – biochemical, small-molecule microarray, 635 nm fluorescence, GSK3A, primary screen (AID 1103). Further: the record names both GSK3A and GSK3B. The conditions noted are these: fluorescence 635 nm, higher = more signal.
Assay [7] concerns the target Epidermal growth factor receptor (Homo sapiens) (UniProt P00533). Nature of the assay: compounds binding epidermal growth factor receptor – biochemical, small-molecule microarray, 635 nm fluorescence, primary screen (AID 1104).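 Further: score merges 667 nm emission intensity with spot signal to noise over triplicate slides.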 As to conditions: EGFR binding, higher = more signal.
Assay [8] concerns the target Follistatin-related protein 3 (Homo sapiens) (UniProt O95633). Nature of the assay: compounds binding follistatin-related protein 3 – biochemical, small-molecule microarray, 635 nm fluorescence, primary screen (AID 1105).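 Further: score merges emission near 667 nm and signal to noise per printed spot across three slides.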 The conditions noted are these: FSTL3 binding, higher = more signal.
Assay [9] concerns the target Dickkopf-related protein 1 (Homo sapiens) (UniProt O94907). Nature of the assay: small molecules binding DKK1 protein – biochemical, small-molecule microarray, 635 nm fluorescence scan, primary screen (AID 1106).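 Further: score merges emission near 667 nm with signal to noise over three replicate slides.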 The conditions noted are these: higher = more signal.
The subject of assay [10] is Inhibin beta A chain (activin A). Nature of the assay: small molecules binding activin A – biochemical, small-molecule microarray, 635 nm fluorescence scan, primary screen (AID 1107).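 Further: mouse activin A protein probed at 4.33 µg/mL on printed slides; score merges bound-protein fluorescence near 667 nm with spot signal-to-noise.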 The conditions noted are these: INHBA, higher = more signal.
Assay [11] has as its system Human papillomavirus type 1a protein E7 (residues 44-93). Nature of the assay: small molecules binding HPV E7 44-93 – biochemical, small-molecule microarray, residues 44-93, 635 nm fluorescence, primary screen (AID 1108).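 Further: E7 fragment applied at 1 µg/mL in TBST for 1 h at 4 C; score combines spot fluorescence with its signal to noise ratio.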 As to conditions: fluorescence 635 nm, higher = more signal.
The nature of assay [12]: hepatitis C replication reporter changes, two-sided – Huh7 cells, luciferase reporter, HCV replication inhibitor project, primary screen (AID 1109).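 Further: huh7 hepatoma cells harbouring a luciferase neomycin HCV replicon reporter; luciferase luminescence as measure of HCV replicon replication; test concentration not given here.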 As to conditions: Huh7 HCV replicon luciferase reporter, 48 h; higher = more signal.
Assay [13] concerns the target Left-right determination factor 2 (Homo sapiens) (UniProt O00292). Briefly: small molecules binding LEFTY2 protein – biochemical, small-molecule microarray, 635 nm fluorescence scan, primary screen (AID 1110). The conditions noted are these: higher = more signal.
In assay [14] the target is Calmodulin-1 (Homo sapiens) (UniProt P0DP23). Briefly: small molecules binding calmodulin-1 with EGTA – biochemical, small-molecule microarray, Cy5-labelled CALM1, profiling panel (AID 1111).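 Further: labelled calmodulin applied in Tris saline Tween buffer holding calcium plus EGTA and DTT.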 The conditions noted are these: Cy5-CALM1 binding fluorescence, higher = more signal.
The target is the same in assay [15]. Nature of the assay: small molecules binding Ca-loaded calmodulin-1 – biochemical, small-molecule microarray, Cy5-labelled CALM1, plus calcium, artefact control for SMM control-protein annotation, profiling panel (AID 1112).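 Further: score merges spot fluorescence with signal to noise from triplicate slides.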 The conditions noted are these: Cy5-CALM1 binding fluorescence, higher = more signal.
Assay [16] is described as follows: probe aWnt5a binding to arrayed compounds – biochemical, biotinylated probe, 635/667 nm fluorescence, primary screen (AID 1113).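 Further: score merges 667 nm fluorescence intensity with signal-to-noise per printed feature.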 As to conditions: small-molecule microarray, higher = more signal.
Assay [17] in a line: probe aShh binding to arrayed compounds – biochemical, biotinylated probe, 635/667 nm fluorescence, primary screen (AID 1114).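 Further: probe is biotin-labelled aShh protein from a stem cell growth factor screen; measures binding of labelled protein to compounds printed on the slide; score merges feature fluorescence at 667 nm with signal-to-noise.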 The conditions noted are these: small-molecule microarray, higher = more signal.
Assay [18] can be described thus: probe aNog binding to arrayed compounds – biochemical, biotinylated probe, 635/667 nm fluorescence, primary screen (AID 1115).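 Further: probe is biotinylated aNog protein used at 0.15 µg/mL for 1 h at 4 C; z-score combines 667 nm fluorescence of each spot with its signal to noise.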 The conditions noted are these: small-molecule microarray, higher = more signal.
For assay [19], the target named is Torsin-1A-interacting protein 1 (Homo sapiens) (UniProt Q5JTV8). Briefly: compound microarray binding of lysate hLAP1 – cell lysate, small-molecule microarray, COS7 lysate, 635/667 nm fluorescence, primary screen (AID 1116). As to conditions: 635 nm fluorescence, higher = more signal.
Assay [20] deals with Alpha-bungarotoxin (Bungarus multicinctus) (UniProt P60615). Nature of the assay: compounds binding labelled alpha-BTX control protein – biochemical, small-molecule microarray, Alexa647 label, 635/667 nm fluorescence, artefact control for SMM control protein annotation, profiling panel (AID 1117). As to conditions: alpha-BTX-A647 binding fluorescence, higher = more signal.
Alpha-bungarotoxin (Bungarus multicinctus), sequence (P60615 whole entry, looked up): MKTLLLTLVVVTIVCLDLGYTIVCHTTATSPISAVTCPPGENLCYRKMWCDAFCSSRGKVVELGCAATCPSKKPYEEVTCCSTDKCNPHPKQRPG

Left-right determination factor 2 (Homo sapiens), sequence (O00292 whole entry, looked up): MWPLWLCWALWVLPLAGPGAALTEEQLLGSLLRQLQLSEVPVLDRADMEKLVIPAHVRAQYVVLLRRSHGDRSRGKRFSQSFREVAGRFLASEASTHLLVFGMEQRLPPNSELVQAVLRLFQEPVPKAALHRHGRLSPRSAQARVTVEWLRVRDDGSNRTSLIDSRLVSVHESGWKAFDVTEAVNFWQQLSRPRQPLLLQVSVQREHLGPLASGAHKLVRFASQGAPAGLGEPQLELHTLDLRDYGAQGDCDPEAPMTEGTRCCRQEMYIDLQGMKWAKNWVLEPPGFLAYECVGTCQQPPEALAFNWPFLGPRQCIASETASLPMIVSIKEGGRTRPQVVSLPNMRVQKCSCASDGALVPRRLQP
Dickkopf-related protein 1 (Homo sapiens), sequence (O94907 whole entry, looked up): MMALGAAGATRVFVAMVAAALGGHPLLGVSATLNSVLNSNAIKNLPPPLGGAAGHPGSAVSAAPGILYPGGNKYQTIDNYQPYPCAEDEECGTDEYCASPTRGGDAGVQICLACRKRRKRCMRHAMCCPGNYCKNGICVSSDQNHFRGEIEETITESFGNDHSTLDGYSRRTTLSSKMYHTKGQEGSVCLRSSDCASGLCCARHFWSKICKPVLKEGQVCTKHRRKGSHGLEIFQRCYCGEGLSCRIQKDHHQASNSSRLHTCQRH
Torsin-1A-interacting protein 1 (Homo sapiens), sequence (Q5JTV8 whole entry, looked up): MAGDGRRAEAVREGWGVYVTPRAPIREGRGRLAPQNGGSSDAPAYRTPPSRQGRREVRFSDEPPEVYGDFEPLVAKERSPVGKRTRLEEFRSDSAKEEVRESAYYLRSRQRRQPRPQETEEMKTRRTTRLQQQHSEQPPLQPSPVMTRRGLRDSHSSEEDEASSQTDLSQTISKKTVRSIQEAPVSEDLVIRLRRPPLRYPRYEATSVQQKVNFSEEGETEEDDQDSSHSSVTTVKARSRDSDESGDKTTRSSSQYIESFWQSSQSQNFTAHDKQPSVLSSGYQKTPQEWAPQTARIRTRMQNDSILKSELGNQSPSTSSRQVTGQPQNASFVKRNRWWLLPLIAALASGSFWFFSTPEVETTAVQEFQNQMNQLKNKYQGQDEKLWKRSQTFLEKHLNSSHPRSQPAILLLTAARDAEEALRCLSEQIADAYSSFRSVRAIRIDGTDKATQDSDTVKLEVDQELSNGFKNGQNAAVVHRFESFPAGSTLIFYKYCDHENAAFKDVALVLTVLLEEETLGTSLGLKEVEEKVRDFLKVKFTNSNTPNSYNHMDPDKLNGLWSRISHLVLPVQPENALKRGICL
Fibroblast growth factor 10 (Homo sapiens), sequence (O15520 whole entry, looked up): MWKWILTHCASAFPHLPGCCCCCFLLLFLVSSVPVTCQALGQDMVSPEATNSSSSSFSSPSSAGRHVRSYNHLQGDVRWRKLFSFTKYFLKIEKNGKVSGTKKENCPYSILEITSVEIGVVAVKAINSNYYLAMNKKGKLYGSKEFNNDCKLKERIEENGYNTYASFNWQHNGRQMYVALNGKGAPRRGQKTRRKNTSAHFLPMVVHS
Epidermal growth factor receptor (Homo sapiens), sequence (P00533 whole entry, looked up): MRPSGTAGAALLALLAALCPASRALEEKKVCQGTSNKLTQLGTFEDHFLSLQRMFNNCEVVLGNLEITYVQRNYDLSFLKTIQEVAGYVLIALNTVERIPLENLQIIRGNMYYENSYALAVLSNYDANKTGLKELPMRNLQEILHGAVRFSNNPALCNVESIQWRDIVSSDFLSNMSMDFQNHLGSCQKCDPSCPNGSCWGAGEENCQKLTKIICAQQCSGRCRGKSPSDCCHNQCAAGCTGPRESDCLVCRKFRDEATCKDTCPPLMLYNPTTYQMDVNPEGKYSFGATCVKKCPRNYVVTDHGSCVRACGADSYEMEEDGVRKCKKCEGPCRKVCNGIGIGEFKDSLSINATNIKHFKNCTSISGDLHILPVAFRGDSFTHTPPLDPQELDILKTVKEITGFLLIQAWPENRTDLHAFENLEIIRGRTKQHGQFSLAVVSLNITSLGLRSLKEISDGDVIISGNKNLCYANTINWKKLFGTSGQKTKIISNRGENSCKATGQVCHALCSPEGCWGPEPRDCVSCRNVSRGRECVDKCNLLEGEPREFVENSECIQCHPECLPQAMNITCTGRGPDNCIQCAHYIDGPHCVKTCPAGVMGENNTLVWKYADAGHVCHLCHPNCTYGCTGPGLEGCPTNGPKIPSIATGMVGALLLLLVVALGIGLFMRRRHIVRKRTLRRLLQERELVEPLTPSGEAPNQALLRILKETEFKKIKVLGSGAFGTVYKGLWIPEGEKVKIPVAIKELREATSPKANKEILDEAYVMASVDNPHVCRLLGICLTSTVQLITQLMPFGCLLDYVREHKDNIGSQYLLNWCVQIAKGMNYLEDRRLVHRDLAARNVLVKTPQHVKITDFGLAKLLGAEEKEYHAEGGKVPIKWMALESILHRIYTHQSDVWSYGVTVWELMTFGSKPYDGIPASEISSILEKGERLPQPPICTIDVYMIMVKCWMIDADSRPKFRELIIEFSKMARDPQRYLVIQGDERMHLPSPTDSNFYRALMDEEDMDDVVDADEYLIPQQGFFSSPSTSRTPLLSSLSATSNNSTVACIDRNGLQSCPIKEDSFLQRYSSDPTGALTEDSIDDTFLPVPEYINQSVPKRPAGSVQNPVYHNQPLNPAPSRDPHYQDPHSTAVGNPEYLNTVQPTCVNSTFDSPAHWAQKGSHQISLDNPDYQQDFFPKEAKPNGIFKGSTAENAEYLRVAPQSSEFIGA
Follistatin-related protein 3 (Homo sapiens), sequence (O95633 whole entry, looked up): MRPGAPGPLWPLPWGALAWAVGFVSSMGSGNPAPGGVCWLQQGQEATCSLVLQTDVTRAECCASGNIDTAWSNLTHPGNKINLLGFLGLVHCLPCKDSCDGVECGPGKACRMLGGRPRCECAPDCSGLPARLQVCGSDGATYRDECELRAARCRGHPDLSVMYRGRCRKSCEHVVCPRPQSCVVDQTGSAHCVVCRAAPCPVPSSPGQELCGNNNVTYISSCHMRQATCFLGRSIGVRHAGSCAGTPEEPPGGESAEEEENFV

For the compound `COCCCNC(=O)[C@@]1(c2ccc([N+](=O)[O-])cc2)CC(=O)N(C(C)C)[C@@H]1c1ccc(CO)cc1`, the composite z-score in assay [1] was 0.0788; in assay [2], 0.46; in [3] it was 0.8; in assay [5], -0.512; in [6], -0.63; in [7], 0.608. Moreover, the composite z-score in assay [8] is 0.373; in [9], 0.289; in assay [10], 1.07; in [11], -1.48; in [13] it was -0.195; in assay [14] it was -1.61. Besides, the composite z-score in assay [15] is -0.129; in assay [16], 0.0559; in [17], -0.211; in assay [18], -0.261; in assay [19] it was 1.94; in assay [20], 1.88. The z-score is 0.0532 (inactive) in assay [4] and 0.198 in [12].
On to `CCOC(=O)C1=C[C@@H](C(C)(C)C)N(S(=O)(=O)c2ccc(C)cc2)[C@H]1c1cccc(Cl)c1`, for which the composite z-score in assay [1] stood at 0.758; in assay [2] it was 0.821; in assay [3], 0.182; in [5], 0.907; in [6] it was 1.31; in assay [7] it was 0.427. The composite z-score in [8] is 1.36; in assay [9], 0.0675; in assay [10], -0.213; in assay [11], 0.941; in [13], 0.553; in [14], 1.09. For the same compound, the composite z-score in assay [15] was 0.321; in [16], 0.137; in assay [17] it was 0.186; in assay [18], -0.136; in assay [19] it was 0.715; in assay [20], 1.27. The values for the z-score in assay [4] and in assay [12] were -0.517 (inactive) and -2.85, respectively.
For the compound `O=C1[C@@H]2[C@@H](CC(COc3ccccc3)=C3[C@@H](CCc4ccccc4)OB(O)C[C@@H]32)C(=O)N1Cc1ccccc1`, the composite z-score in [1] is 0.393; in assay [2], -0.185; in [3] it was -0.23; in assay [5], 0.747; in [6], 0.081; in assay [7], 0.292. Also, the composite z-score is 0.163 in assay [8]; 0.147 in assay [9]; 0.343 in [10]; -0.458 in assay [11]; 0.222 in assay [13]; 0.0454 in assay [14]. The composite z-score in assay [15] was 0.171; in assay [16], -0.124; in assay [17] it was -0.0011; in [18], -0.465; in [19], -0.0169; in assay [20] it was -0.0025. Moreover, the z-score in assay [4] is -0.74 (inactive); in [12], -1.36.
`CCCCC=C[C@@H](NC(=O)c1ccccc1)c1ccccc1`: the composite z-score was 0.322 in assay [1]; 0.357 in assay [2]; 0.732 in assay [3]; 0.659 in [5]; 1.22 in assay [6]; -0.056 in assay [7]. For the same compound, the composite z-score is 0.79 in assay [8]; 0.0017 in [9]; 1.01 in [10]; 1.38 in assay [11]; -0.174 in [13]; 1.87 in assay [14]. The composite z-score in assay [15] is 1.28; in [16] it was -0.0229; in assay [17], -0.253; in assay [18], -0.578; in assay [19], 0.206; in assay [20] it was 0.448. The z-score is -0.696 (inactive) in assay [4] and 1.02 in [12].
As to `CC1(C)C(=O)C(c2ccccc2)=C2CN3C(=O)N(CCc4ccccc4)C(=O)C3(Cc3ccc(C(F)(F)F)cc3)C=C21` (stereo not given), the composite z-score in assay [1] is 0.9; in assay [2], 1.01; in [3] it was 1.12; in assay [5], 0.472; in assay [6], 0.288; in [7], -0.0744. For the same compound, the composite z-score is 0.717 in assay [8]; -1.01 in assay [9]; 0.721 in [10]; 1.19 in [11]; -0.668 in assay [13]; 1.36 in assay [14]. Further, the composite z-score in [15] was 0.858; in [16], 0.0226; in [17] it was 1.05; in [18] it was 1.8; in assay [19] it was 0.393; in [20], 0.234. Further, the z-score was 0.701 (inactive) in [4] and -1.66 in assay [12].
